Pf growth 96h: P. falciparum growth inhibition at 96 hours. hit rate 6.9% among 320,000. Potency, µM (series often up to 28.7 µM), for inactives: top-dose activity change, negative = inhibition, usual class: inhibitors. P. falciparum luciferase reporter growth, 96 h. AID 504834; also: potency is read from the fitted curve at half-maximal effect
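Two parasite generations (96 h, 37 C, 5% CO2) of compound exposure in infected erythrocytes (0.05% parasitemia, 2% hematocrit). Luciferase-reporter P. falciparum; decreased luminescence indicates inhibited growth, aimed at apicoplast-acting delayed death.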
HCMV antiviral: human cytomegalovirus inhibition; AID 1259415; activity change, negative = inhibition, % at 57.5 µM; HFF cells, HCMV-luciferase reporter, 72 h; active compounds read low; hit rate 4.5% among 410,000; in the data active = activity change below about -60%; inconclusive = no clear call, values can overlap the other calls; inactive = above about -39%
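Cell-based, HFFs, 1000 cells/well, 16 h 37C; cpds in DMSO + HCMV-luc, MOI 1 PFU/cell; 72 h 37C; OneGlo luminescence after 5 min RT; norm. to buffer vs Salinomycin 10uM.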
Pf growth 48h: P. falciparum growth inhibition at 48 hours (one generation) | Potency, µM (highest dose often 28.7 µM), inactives show at the top dose activity change, negative = inhibition, actives largely listed as inhibitors | P. falciparum luciferase growth in erythrocytes, 48 h | hit rate 5.9% among 310,000 | AID 504832; also: potency is read from the fitted curve at half-maximal effect
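Luciferase-expressing P. falciparum in infected erythrocytes (2% hematocrit, 0.1% parasitemia final) in RPMI 1640/0.5% Albumax were exposed to compound for 48 hours at 37 C, 5% CO2; growth read as luminescence.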
HCV inh: HCV inhibition | hit rate 3.4% among 340,000 | Potency, µM (doses to about 41.8 µM), for the others: at the top dose activity change, negative = inhibition, hits mostly inhibitors | Huh7.5.1 HCVcc-Cre infection, luciferase reporter, 44 h; also: potency is read from the fitted curve at half-maximal effect
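Luciferase read-out (15 sec integration) after a 15 min room-temperature substrate step quantifies HCVcc-Cre infection. Cells, 1,000 per well, had compound added 4 h post-plating, then virus at ~0.5 moi, and were cultured 44 h.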
* = called active by the depositor; ? = inconclusive; . = no result shown; + = active, no number; [ ] = remark or other dose. Most compounds without a hit are left out; they make up all but 13% or so of the library. Unless noted, calls follow the shape of the dose curve; as a rule, active = well fitted inhibition curve with a large enough effect; inconclusive = small, poorly fitted or top-dose-only effect, or another doubt; inactive = no such curve, though single readings can be large or run the other way. % is scaled to controls: 0 for no effect and ±100 for the full control effect.

SMILES | Pf growth 96h | HCMV antiviral | Pf growth 48h | HCV inh
Cc1cc(S(=O)(=O)Nc2cc3c(cc2N2CCOCC2)n(C)c(=O)n3C)ccc1F | . | 29 | . | .
CCCSCCCNC(=O)CN1C(=O)COc2ccc(S(=O)(=O)N3CCCCCC3)cc21 | . | -6 | . | .
O=P(c1ccccc1)(c1ccccc1)C(O)c1ccccn1 (centres undefined) | 25% | 4 | 22% | 12%
CCOC(=O)Cc1ccc(NC(=O)Nc2cccc(OCc3cc(=O)n4cc(C)ccc4n3)c2)cc1 | . | 28 | . | .
CCc1nc(N(CC)CC)c2oc3ccccc3c2n1 | 2% | -28 | ? | ?
Cc1oc(-c2ccc(C(=O)NCCC(C)C)cc2)nc1CS(=O)(=O)c1ccccc1 | . | 12 | . | .
CC(=O)O[C@@]12CO[C@@H]1C[C@H](O)[C@@]1(C)C(=O)[C@H](O)C3=C(C)[C@@H](O)C[C@@](O)([C@@H](OC(=O)c4ccccc4)C12)C3(C)C (some centres undefined) | ? | 4 | 9% | ?
Cc1ccc(C(=O)COC(=O)CCc2nc3ccccc3[nH]c2=O)cc1C | 2.6µM* | -20 | 11% | 4%
Cc1ccc(S(=O)(=O)NCC(=O)NCC(=O)NC(C)c2ccccc2Br)cc1C (centres undefined) | -12% | ? | -15% | -18%
O=C1c2[nH]nc(-c3ccccc3O)c2C(c2ccccc2)N1Cc1ccco1 (centres undefined) | ? | 41 | 12µM* | -18%
CCOC(=O)C1CCCN(C(=O)Cn2ncc3c4ccccc4n(C)c3c2=O)C1 (centres undefined) | . | 17 | . | .
N#CCCn1cc(C(=O)Nc2ccc([N+](=O)[O-])cc2)c(-c2ccc3c(c2)OCCO3)n1 | ? | -67* | ? | -13%
CCc1nc(SCC(=O)N2CCN(c3ccccc3)CC2)c2oc3ccccc3c2n1 | -16% | -18 | 2% | 10µM*
CCCCc1nc2cc(C(=O)N3CCNC(=O)C3CC(=O)OC)ccc2o1 (centres undefined) | ? | -24 | 29% | .
O=C(CCS(=O)(=O)c1cc2c(cc1Cl)NC(=O)CO2)NCc1ccccc1 | ? | -20 | 27% | 17%
Cc1oc2c(CN3CCCC3)c(O)ccc2c(=O)c1Oc1ccccc1Br | 6% | 51 | 1.7µM* | 5%
Cc1cc(=S)nc(-c2ccccn2)[nH]1 | 3.7µM* | 31 | 10µM* | 1%
COc1ccc(N2CCN(C(=O)CCc3c(C)nc4cc(-c5ccc(OC)cc5OC)nn4c3C)CC2)cc1 | . | -3 | . | .
CSc1ccc(CCNC(=O)c2ccc(-c3nc(COc4ccccc4)c(C)o3)cc2)cc1 | . | 14 | . | .
CCOC(=O)N1CCN(C(=O)C(NC(=O)c2ccc(C(C)(C)C)cc2)C(C)C)CC1 (centres undefined) | ? | -62* | 9.3µM* | ?
Fc1ccc(-n2nnnc2-c2ccccc2Cl)cc1 | -5% | -67* | 7% | 21%
CC(C)CN(CCNC(=O)c1cc(-c2ccc(Cl)s2)nc2ccccc12)CC(C)C | . | -17 | . | .
CCOc1ccc(/C=C/C(=O)Nc2cccc(C(C)=O)c2)cc1 | ? | 39 | 123% | 13µM*
CN(C)c1nc(-c2ccccc2)[n+](C)s1 | 23% | 45 | 12µM* | 8%
NC(=O)CSc1nc2ccccc2n1Cc1ccccc1 | -16% | ? | 2.9µM* | 19%
SMILES | Pf growth 96h | HCMV antiviral | Pf growth 48h | HCV inh
CCOc1ccccc1NC(=O)Cn1nc2c3cc(F)ccc3n(Cc3cccc(C)c3)cc-2c1=O | . | 7 | . | .
O=S(=O)(c1ccccc1OC(F)(F)F)N1CCN(c2ccnc3cc(Cl)ccc23)CC1 | 2.3µM* | -35 | 9.3µM* | ?
COc1ccc(NS(=O)(=O)c2cccc(C(=O)N3CCN(S(=O)(=O)c4ccccc4)CC3)c2)cc1 | . | 17 | . | 10µM*
CC(C)(Cc1c[nH]c2ccccc12)NCC(O)COc1ccccc1C#N (centres undefined) | 7.6µM* | . | 17µM* | .
Cc1nc(N2CCN(S(=O)(=O)c3ccccc3)CC2)c2c3c(sc2n1)CC(C)CC3 (centres undefined) | 10µM* | 29 | ? | -4%
Cc1cccc(NS(=O)(=O)c2ccc3c(c2)CCN3C(=O)C2CCC2)c1 | . | -66* | . | .
S=C1SCN(Cc2cccnc2)CN1Cc1ccccc1 | ? | -94* | ? | ?
CC(=O)N1CCc2cc(S(=O)(=O)NCc3ccc(C)cc3)ccc21 | ? | ? | 28% | -6%
Cc1ccc(OCc2nc3ccccc3n2C(C)C(=O)Nc2c(C)cccc2C)cc1 (centres undefined) | . | 29 | . | .
COc1ccc(OC)c2[nH]c(=O)c(CCNC(=O)c3ccc(Br)o3)cc12 | . | -38 | 12µM* | ?
COC(=O)c1ccc2c(c1O)C(=O)c1ccccc1C2=O | 4.1µM* | -15 | . | ?
Cc1cccc(NS(=O)(=O)c2ccc(-c3cnc(C4CC4)o3)cc2)c1C | 6.6µM* | ? | ? | ?
S=c1nc2ccccc2c2nc(-c3ccccc3)[nH]n12 | 46% | 81 | 4.7µM* | 18%
Cc1ccc(C)c(N2CCN(C(=O)CCS(=O)(=O)c3cc4c(cc3Cl)NC(=O)CO4)CC2)c1 | . | -29 | . | .
NC(=O)c1nsc(C(=O)N(c2ccccc2)C(C(=O)NC2CCCC2)c2ccncc2)c1N (centres undefined) | 18% | -20 | 29% | ?
CCOC(=O)c1sc(NC(=O)CSC(=S)N2CCN(C)CC2)nc1C | ? | -20 | 8.3µM* | 13µM*
COc1ccc(C2=CC(=O)OC(C)(c3ccccc3)O2)cc1 (centres undefined) | 96% | 9 | 12µM* | -18%
Cc1ccc(C(=O)N/C(=C\c2sccc2C)C(=O)NCc2ccco2)cc1 | 3.3µM* | -15 | 8% | 8%
CCOC(=O)c1sc(=S)n(-c2ccccc2)c1C | -1% | -37 | -10% | 3%
O=C(CNC(=O)c1ccco1)N/N=C/c1ccccc1[N+](=O)[O-] | 0.93µM* | -25 | 8% | 25%
O=C(Nc1ccc2ccccc2c1)NC1CCS(=O)(=O)C1 (centres undefined) | 5% | -8 | 50% | -8%
COC(=O)c1ccccc1NC(=O)c1ccc2c(c1)OCCO2 | ? | 45 | 4% | 10µM*
CCC(C(=O)NCc1ccccc1OC)n1nc(C)n2c(cc3sccc32)c1=O (centres undefined) | . | -8 | . | .
CCOc1ccc(-n2c(C)nc3cc(C(=O)NCc4ccc(C)cc4)ccc32)cc1 | . | -36 | . | .
CN1C[C@H](CO)C=C2c3cccc4[nH]cc(c34)C[C@H]21 | ? | 14 | ? | -13%
COc1cc2c(cc1OC)CN(Cc1cc(=O)n3c(-c4ccccc4)csc3n1)CC2 | ? | -73* | ? | -30%

Bioassay records as filed in PubChem.
